Pf growth 96h = Primary qHTS for delayed death inhibitors of the malarial parasite plastid, 96 hour incubation. P. falciparum luciferase reporter growth, 96 h. Potency, µM (titrated, usually from 28.7 µM), for inactives: at the highest dose activity change, negative = inhibition, hits mostly inhibitors. 320,000 tested, 6.9% active; further: potency means the concentration at half of the fitted maximal effect
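Plates of compound plus infected erythrocytes (2% hematocrit, 0.05% parasitemia final) incubate 96 hours, 37 C, 5% CO2. Detection reagent added; reduced luminescence from the parasites' luciferase reporter flags inhibition.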
Giardia FBPA inh = qHTS Assay for Inhibitors of Fructose-1,6-bisphosphate Aldolase from Giardia Lamblia | A8B2U2 | purified Giardia FBPA | Potency, µM (titrated, usually from 59.6 µM), for the others: at the highest dose activity, negative = inhibition, usual class: inhibitors | 290,000 tested, 0.71% active; further: potency means the concentration at half of the fitted maximal effect; nearly all actives have a fitted effect of over 55% in size
Target sequence (A8B2U2 whole entry, looked up): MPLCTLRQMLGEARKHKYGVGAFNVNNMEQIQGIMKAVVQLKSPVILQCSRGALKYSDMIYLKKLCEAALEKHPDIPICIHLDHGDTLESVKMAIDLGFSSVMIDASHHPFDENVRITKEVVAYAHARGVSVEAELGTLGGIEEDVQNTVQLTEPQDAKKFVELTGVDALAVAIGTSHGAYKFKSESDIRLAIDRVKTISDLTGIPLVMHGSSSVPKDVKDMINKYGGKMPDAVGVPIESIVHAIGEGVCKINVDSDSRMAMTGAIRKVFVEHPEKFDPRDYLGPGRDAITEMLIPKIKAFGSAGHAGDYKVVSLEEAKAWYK
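40 nM FBPA preincubated 10 min at RT with compound (up to 57.5 uM final), then substrate plus GAPDH/TPI/NAD/arsenate coupling and diaphorase/resazurin added. Fluorescence read after 20 min at RT, 525/598 nm.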
HCMV antiviral = qHTS Assay for inhibitors of the human cytomegalovirus (HCMV). HFF cells, HCMV-luciferase reporter, 72 h; hits give low values. activity change, negative = inhibition, % at 57.5 µM. 410,000 tested, 4.5% active; in the data active means activity change below about -60%; inconclusive means no clear call, values can overlap the other calls; inactive means above about -39%
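Luciferase read-out from HCMV-luciferase-infected HFFs (MOI 1 PFU/cell) 72 h post infection at 37C; compounds added after 16 h cell attachment; activity normalized between buffer-only basal and Salinomycin (10uM) inhibitor controls.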
Sm TGR inh = qHTS Assay for the Inhibitors of Schistosoma Mansoni Peroxiredoxins; Schistosoma mansoni thioredoxin glutathione reductase (TGR), Q962Y6; purified TGR, DTNB reduction, TNB absorbance 405 nm; Potency, µM (titrated, usually from 114 µM), for the others: at the top dose activity change, negative = inhibition, actives largely listed as inhibitors; 360,000 tested, 3% active; further: potency means the concentration at half of the fitted maximal effect; nearly all actives have a fitted effect of over 60% in size
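Kinetic colorimetric format: TGR-catalysed, NADPH-driven DTNB reduction monitored via TNB absorbance. Enzyme dispensed at 20 nM; compound exposure 15 min at room temperature before reaction start.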
Pf growth 48h = Primary qHTS for delayed death inhibitors of the malarial parasite plastid, 48 hour incubation; Potency, µM (titrated, usually from 28.7 µM), without a hit: at the top dose activity change, negative = inhibition, actives largely listed as inhibitors; 310,000 tested, 5.9% active; P. falciparum luciferase growth in erythrocytes, 48 h; further: potency means the concentration at half of the fitted maximal effect
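Read-out is firefly luciferase luminescence from an integrated reporter in P. falciparum, so falling signal marks reduced parasite growth. Infected erythrocytes were at 2% hematocrit and 0.1% parasitemia (final) in Albumax-supplemented RPMI 1640.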
* hit, by the source's call; u = inconclusive; x = not tested or not shown. Hits are enriched below; roughly 14% of the tested compounds scored in any of these assays. Unless noted, the call rests on the fitted dose curve; in most records, active means well fitted curve in the direction sought with a large enough effect; inconclusive means small, poorly fitted or top-dose-only effect, or another doubt; inactive means no such curve, though single readings can be large; an effect the other way counts as inactive or inconclusive. On the % scale 0 is the no-effect control and ±100 the full control effect.

SMILES | Pf growth 96h | Giardia FBPA inh | HCMV antiviral | Sm TGR inh | Pf growth 48h
O=C(CN(Cc1ccco1)C(=O)CNS(=O)(=O)c1ccc(Cl)cc1)NCC1CCCO1 (stereo unspecified) | 0.0% | 4.9% | -11.5 | -30.9% | 1.85µM*
CCCN1C(=O)/C(=C/c2ccncc2)SC1=S | 114.3% | -7.2% | -22.0 | 5.9% | 4.6%
COC(=O)c1c(-c2c(Cl)cccc2Cl)noc1NC(=O)N(C)C | 4.1% | -7.0% | 21.5 | -9.6% | 16.3%
CC(=O)Nc1ccc(Sc2ncccc2C(=O)Nc2cc(Cl)cc(Cl)c2)cn1 | 5.4% | -27.4% | u | 2.6% | -6.7%
CSCC[C@H](NC(=O)N1CCn2c1nc1ccccc12)C(=O)NCc1ccc(F)cc1 | 11.7µM* | x | 0.0 | 1.8% | u
O=C(CSc1nc2ccsc2c(=O)n1CC1CCC(C(=O)O)CC1)NCCc1ccc(Cl)cc1 (stereo unspecified) | 7.38µM* | -8.0% | -24.0 | -24.5% | u
CC(/C=C/c1ccco1)=N/NC(=O)c1ccc(C)nc1 | -0.3% | -23.6% | 51.5 | 44.7µM* | -6.0%
Cc1cccnc1Nc1nc(-c2ccccc2)cs1 | 4.9% | -19.9% | 185.5 | -19.4% | -42.5%
COc1ccc(CN(C)C(C)C(=O)Nc2ccc(S(=O)(=O)N3CCCCC3)cc2)c(OC)c1 (stereo unspecified) | x | x | 19.5 | x | x
CC(=O)c1sc(NC(=O)C2CC(=O)N(Cc3ccco3)C2)nc1-c1ccccc1 (stereo unspecified) | -1.4% | x | -13.6 | -17.2% | u
Cc1ccc(C)c(NCc2ccccc2CO)c1 | 17.2% | 1.9% | -26.7 | 0.7% | 0.4%
Cc1oc(-c2ccc(Cl)cc2)nc1CS(=O)CC(=O)NC1CCCCCC1 (stereo unspecified) | 9.28µM* | x | -33.1 | 10µM* | 14.4%
CC(=O)Nc1cc([N+](=O)[O-])ccc1OCc1ccccc1 | x | x | 17.3 | x | x
O=C1CC(N2CCN(Cc3ccc4c(c3)OCO4)CC2)C(=O)N1c1cccc(Cl)c1 (stereo unspecified) | x | 6.5% | -23.9 | 50.1µM* | 30.8%
COc1cccc(CC(=O)OC(C)C(=O)Nc2ccc(N3CCOCC3)cc2)c1 (stereo unspecified) | 48.5% | x | -21.9 | -0.4% | 41.5%
O=C(Cc1ccc(Cl)cc1)NCC(c1cccs1)S(=O)(=O)c1ccccc1 (stereo unspecified) | x | x | -16.1 | 8.1% | x
CCOC(=O)Cn1ncc2c3ccccc3n(CC(=O)OCC)c2c1=O | 0.0% | 3.6% | -13.4 | 0.8% | x
Cc1ccc2c(c1)NC(=O)C(CC(=O)NC1CCCCC1C)O2 (stereo unspecified) | 84.5% | -0.3% | -8.5 | -13.8% | 0.0%
Cc1cc(NC(=O)CCC(=O)N(c2ccccc2)C(C(=O)NC(C)(C)C)c2ccccc2Cl)no1 (stereo unspecified) | -18.4% | 6.8% | 7.7 | 41.8% | 13.1µM*
C/C(CC(=O)Nc1ccc2c(c1)OCO2)=N\NC(=O)C(c1ccccc1)c1ccccc1 | u | 2.4% | u | -0.2% | -3.6%
CCC(C)Nc1ccc(NC(C)CC)cc1 (stereo unspecified) | 1.17µM* | x | x | 31.6µM* | 1.04µM*
CCOc1ccc(-n2c(-c3ccc(Cl)cc3)c[n+]3c2SCC3)cc1 | 0.0465µM* | 2.6% | u | 7.5% | 13.1µM*
CC(=O)c1cc(-c2ccccc2)n(CC(=O)N2CCC(C)CC2)c1C | x | 3.0% | 34.7 | -2.1% | -23.9%
Cc1sc2ncnc(N3CCC(C(=O)NNC(=O)c4ccccc4Cl)CC3)c2c1C | 8.28µM* | x | -31.1 | -0.9% | u
COC(=O)c1cccc(-c2ccc(C(c3c(C)[nH][nH]c3=O)c3c(C)[nH][nH]c3=O)o2)c1 | -26.4% | 14.1µM* | -12.8 | 14.1µM* | -4.6%
SMILES | Pf growth 96h | Giardia FBPA inh | HCMV antiviral | Sm TGR inh | Pf growth 48h
Cc1ccccc1Nc1n[nH]c(C)c1[N+](=O)[O-] | 3.7µM* | 0.7% | 14.8 | 2.5% | 45.0%
CCC(=O)N(C)/C=C1\Sc2ccccc2C1=O | 1.4% | x | 153.5 | -35.9% | -0.8%
C=CCn1c(C)cc(-c2csc(NC)n2)c1C | u | u | u | -12.4% | u
Cc1ccc(Nc2cc(C)nc(-n3nc(C)cc3C)n2)cc1 | x | x | -91.8* | -1.6% | x
Cc1nc(N2CCN(S(=O)(=O)c3ccc(F)cc3)CC2)c2c(C)c(C)sc2n1 | 11.8% | 2.0% | 15.9 | 8.8% | x
Cc1cccc(CSc2nnc(CCCCCN)o2)c1 | x | x | -75.9* | -12.1% | x
O=C(CCC(=O)OCC(=O)c1ccc(Cl)cc1)Nc1ccc(Oc2ccccc2)cc1 | x | x | 13.4 | -8.2% | x
